Source: the supplement of paper PMC3334620
In all, about 33,000 sequences were measured (“E-score (-0.5 to 0.5)”: median about -0.036, highest 2% from about 0.37 on). For the sample, the highest values were picked, then their nearest neighbours and some sequences at random.

These sequences were tested against T1, Yer064c (UniProt P40041) (assay: PBM E-score (8-mer binding enrichment) (E-score (-0.5 to 0.5)); higher = stronger / more preferred TF binding). Conditions: protein concentration: 200 nM; construct: GST-full length.
T1 sequence: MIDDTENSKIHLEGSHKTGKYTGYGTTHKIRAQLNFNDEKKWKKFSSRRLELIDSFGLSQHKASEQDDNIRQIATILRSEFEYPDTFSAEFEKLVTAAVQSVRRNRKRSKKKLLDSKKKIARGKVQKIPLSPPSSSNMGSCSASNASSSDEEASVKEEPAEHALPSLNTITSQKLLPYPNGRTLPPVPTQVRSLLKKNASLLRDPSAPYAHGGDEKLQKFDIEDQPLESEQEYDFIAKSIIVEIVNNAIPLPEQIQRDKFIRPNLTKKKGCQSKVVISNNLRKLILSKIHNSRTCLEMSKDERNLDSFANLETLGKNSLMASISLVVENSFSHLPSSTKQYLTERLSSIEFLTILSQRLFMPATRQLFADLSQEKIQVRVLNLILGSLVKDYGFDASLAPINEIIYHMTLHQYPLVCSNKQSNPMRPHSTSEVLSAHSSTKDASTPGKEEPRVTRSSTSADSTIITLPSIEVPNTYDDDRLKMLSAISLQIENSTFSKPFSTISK
Summary of the method: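 GST-tagged yeast TFs (full-length or DNA-binding domain) were made by PURExpress in vitro transcription/translation and applied at about 100-200 nM to universal all-10-mer Agilent arrays. The arrays were made double-stranded by primer extension, on fresh or once-stripped slides. Bound protein was detected with fluorescent anti-GST, and scans were normalised with masliner. Each ungapped eight-base word, pooled with its reverse complement, received an E-score (modified Wilcoxon-Mann-Whitney statistic) from the Universal PBM Analysis Suite.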

| Sequence | PBM E-score |
| --- | --- |
| AAATAGTT | -0.0372 |
| GTCCTCAA | 0.159 |
| TGGGCGAA | 0.0204 |
| AGCGAGTA | 0.115 |
| ATAGTAAT | 0.291 |
| CTTGAGGC | -0.146 |
| ACTGACTC | 0.461 |
| AACTATCC | -0.235 |
| CGAAGTCA | 0.437 |
| CCTATAGC | -0.178 |
| CGAGACAC | 0.13 |
| GTGAGTAA | 0.331 |
| ACTCATTA | 0.372 |
| CTAGTCAC | 0.461 |
| ATCCGTTG | -0.037 |
| ACTGACTA | 0.447 |
| CCATAGCC | -0.0772 |
| CGACTACG | 0.337 |
| ATTCACTG | 0.138 |
| ATATAGTG | 0.0402 |
| GAACCGTC | -0.209 |
| AGTCATTG | 0.475 |
| ACAGAAGG | -0.0367 |
| CCTGACTC | 0.481 |

| Sequence | PBM E-score |
| --- | --- |
| ACATGACG | -0.00033 |
| CAGTCATG | 0.458 |
| CCAAGTTA | 0.0576 |
| GCAGTCAA | 0.281 |
| CACTTTCG | -0.131 |
| TGCATTAA | 0.0992 |
| TAATCAGA | 0.35 |
| ACAAGAGT | 0.149 |
| TCAAAAAA | 0.16 |
| GAGTCCTA | 0.399 |
| ACTAGTCC | 0.164 |
| GGTCAGAC | 0.0361 |
| ATTCTTCC | -0.102 |
| ACAGTCAT | 0.453 |
| AAACACCT | 0.129 |
| ACGCACAG | -0.247 |
| ATTCATAG | 0.166 |
| AATCGTAT | 0.118 |
| GGCTCACA | 0.13 |
| TATTCAAA | 0.135 |
| AAAGTCAA | 0.319 |
| AGACTCCT | 0.337 |
| ACTCACGG | 0.376 |
| GGTAGTGA | 0.0671 |

| Sequence | PBM E-score |
| --- | --- |
| AAATGAGT | 0.427 |
| GATTCAGA | 0.389 |
| AAGCACCG | -0.164 |
| GTCGGCGA | 0.141 |
| ACTGCGTA | 0.0638 |
| ATACTCAA | 0.239 |
| GCAGTCAC | 0.435 |
| AGAAGTCC | -0.056 |
| GGTCACAA | 0.0763 |
| AAGTAGTG | -0.157 |
| ATAGTCGC | 0.389 |
| AAATGAGC | 0.058 |
| CGCAAGGA | -0.167 |
| ATTCTCTG | 0.0149 |
| GTTAATTA | 0.0895 |
| CACTAGTA | -0.0969 |
| TGTTGAAA | 0.0239 |
| ATGCCAAG | -0.0388 |
| GCCTATCC | -0.207 |
| CAAGACTG | 0.175 |
| AGACTCAC | 0.457 |
| AACTACAC | 0.0443 |
| ATTACTCG | 0.202 |
| GTAGAAAC | -0.119 |

| Sequence | PBM E-score |
| --- | --- |
| CATCACCC | -0.0525 |
| ACACAGTC | 0.285 |
| CTCAATCC | 0.146 |
| CTGTGGAA | 0.0224 |
| AATCTTAA | 0.244 |
| ATTAGTTG | 0.118 |
| ACACTTTC | -0.0867 |
| GGGCACCC | -0.269 |
| ATCATGAC | 0.369 |
| CGGGTGCC | -0.315 |
| CAGACTCC | 0.187 |
| TCAAGTCA | 0.379 |
| GATTTGGA | 0.0961 |
| CAGTAGTA | 0.111 |
| AAGACTAA | 0.442 |
| ACGGCGGA | -0.0257 |
| AGTCGCCG | 0.36 |
| CTACTGAC | 0.177 |
| CAGGCGGC | 0.0353 |
| GTACCGAC | -0.057 |
| AAGTCCTA | 0.186 |
| GCAACTAA | 0.0789 |
